Assay [1] in a line: reducers of endogenous Her2 protein level, primary screen, SKBR3 breast tumor cells, AlphaScreen, ATP viability (AID 461;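 active = Her2 level under about 52% in both replicate screens, with viability over 70% of control, limit read from the data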;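 as to Her2 level: lower value means less Her2 protein in the cells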;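 as to viability: percent of carrier control wells set as 100% viability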). The settings on record: 18-24 h, measured here: SKBR3 viability, ATP luminescence, at 10 µM.
Assay [2] concerns the target Receptor tyrosine-protein kinase erbB-2 (Homo sapiens) (UniProt P04626). Described as above. The note with it: 18-24 h, at 10 µM, stronger effect = lower value.
Assay [3] is described as follows: SK-BR-3 cell growth inhibitors, pilot screen, 24 h, human (AID 572;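 active = viability at or below 10% of carrier control in both of two separate runs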;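 also: compound exposure lasted between 18 and 24 h rather than exactly 24 h; 100% = carrier-treated control wells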). The note with it: SK-BR-3 viability, CellTiter-Glo luminescence, at 10 µM, stronger effect = lower value.
Assay [4] in a line: HUVEC growth inhibition – cell-based, human, primary screen (AID 575;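 active = viability at or below 30% in both replicate assays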;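 also: 100% = median of untreated cell wells with 0.1% DMSO on each plate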). The note with it: HUVEC proliferation, CellTiter-Glo luminescence, 72 h; at 10 µM; stronger effect = lower value.
The nature of assay [5]: growth inhibitors of H69AR lung tumor, primary screen, human, duplicate replicates (AID 580;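 active = viability at or under a set limit in both replicates, limit being median viability minus 3 SD, cut at about 48% in these data, passing the limit was not always enough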;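 also: 100% = mean luminescence of untreated wells and 0% = no signal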). The note with it: H69AR lung tumor cells viability, ATP luminescence, 72 h; at 10 µM; stronger effect = lower value.
Assay [6] is described as follows: reversal of MRP1-mediated doxorubicin resistance, pilot screen, H69AR cells, doxorubicin co-treatment (AID 601;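 active = viability loss from added drug above about 55%, and viability with drug at most 40%, in both replicates, limit read from the data, passing the limit was not always enough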). The note with it: CellTiter-Glo, 72 h, at 10 µM; for differential viability (reversal): stronger effect = higher value.
Assay [7] can be described thus: 384-well plate pilot, post-Golgi transport modulator project, inhibition of yeast transport mutant growth (AID 636; in the data active = inhibition above about 31%). The note with it: absorbance 615 nm, about 18 h, stronger effect = higher value.
Assay [8] is described as follows: growth suppression of yeast trafficking mutant, preliminary HTS, modulators of trafficking downstream of Golgi apparatus project, 1536-format plate, OD 615 nm (AID 637; in the data active = inhibition above about 30%). The settings on record: yeast transport mutant growth, absorbance 615 nm, 18 h; stronger effect = higher value.
A short description of assay [9]: OD615 S. cerevisiae growth inhibition, permissive medium, pilot counter-assay, permissive growth control for S. cerevisiae lifespan shortening project (AID 705;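 active = growth inhibition above 25% in both replicates, a cutoff set 3 SD above the mean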). The settings on record: OD615, 24 h, at 10 µM, stronger effect = higher value.
Assay [10] in a line: Restrictive medium S. cerevisiae growth inhibition, OD615, pilot screen of yeast lifespan reduction project, restrictive growth control (AID 706;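 active = growth inhibition above a set limit, 3 SD over mean compound inhibition, in both replicates, cut at about 43% in these data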;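 also: modified DeaD lifespan yeast strain shifted to restrictive glucose medium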). The settings on record: OD615, 48 h, at 10 µM, stronger effect = higher value.
The nature of assay [11]: viability gain of MRP-1-high H69AR cells under doxorubicin, pilot screen, MRP-1 activator project, CellTiter-Glo, duplicate (AID 807;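 active = viability increase at or above a cutoff of the median across tested compounds plus 3 SD, cut at about 8.5% in these data, passing the limit was not always enough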;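 also: compound pretreatment 18-22 h then 72 h combined with doxorubicin; 0% = doxorubicin alone and 100% = vehicle without doxorubicin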). The settings on record: H69AR viability with doxorubicin, CellTiter-Glo luminescence; at 10 µM; stronger effect = higher value.
Assay [12] can be described thus: growth suppression of beta-catenin knockout HCT116, pilot screen, human colon tumor cells (AID 823;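 active = cell viability at or below a set limit in both duplicate runs, the limit being the all-compound median minus 4 SD, cut at about 23% in these data, passing the limit was not always enough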;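 also: 0% = wells killed by 20 µM Hyamine and 100% = untreated DMSO cell wells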). The settings on record: CellTiter-Glo, 60 h, at 10 µM, stronger effect = lower value.
A short description of assay [13]: growth suppression of PTEN-deleted HCT116, pilot screen, cell-based, HCT116 clonal line, CellTiter-Glo (AID 824;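 active = viability at or below 27.92% in each of two runs, the all-compound median minus 4 SD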;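 also: 0% = 20 µM Hyamine control and 100% = vehicle cell control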). The note with it: 60 h, at 10 µM, stronger effect = lower value.
Assay [14] is described as follows: inhibitors of the yeast RAM network, pilot screen, dse1pr::URA3 reporter, 5-FOA selection (AID 869;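 active = inhibition over a set limit, the all-compound mean plus 3 SD, in both replicate runs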;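 also: 0% = DMSO wells with no growth and 100% = 10 µM 1-NA-PP1 with full growth; RAM network block rescues cells from 5-FOA so hits raise OD615 growth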). The settings on record: S. cerevisiae dse1pr::URA3 5-FOA growth, OD615, 2 d; at 10 µM; stronger effect = higher value; strain carries analog-sensitive mutant Cbk1 kinase.
Assay [15] can be described thus: RAM signaling pathway blockade in yeast – S. cerevisiae, Pdr1DBD-CYC8 efflux-inhibited sensitized strain, primary screen (AID 1298).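 Also: 0% = DMSO untreated cells without growth and 100% = 10 µM 1-NA-PP1 full growth; higher means more yeast growth rescued from 5-FOA killing.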 The settings on record: S. cerevisiae cbk1-as DSE1-URA3 strain, 5-FOA growth OD615, 2 d; at 50 µM; stronger effect = higher value.
Setting [16] is: H69AR cells + 2 uM doxorubicin, measured here: viability with 2 uM doxorubicin, stronger effect = lower value.
Where [17] appears, read: H69AR cells, compound alone cytotoxicity.

Inconclusive results are not listed. The source made the active and inactive calls.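 The calls were made as follows, unless noted: active = RAM network inhibition above 8.4% in each of two replicates, 3 SD over the compound average; inconclusive = above 8.4% inhibition in only one replicate; inactive = 8.4% inhibition or less in each replicate.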

Sequence of Receptor tyrosine-protein kinase erbB-2 (Homo sapiens) (P04626 whole entry, looked up): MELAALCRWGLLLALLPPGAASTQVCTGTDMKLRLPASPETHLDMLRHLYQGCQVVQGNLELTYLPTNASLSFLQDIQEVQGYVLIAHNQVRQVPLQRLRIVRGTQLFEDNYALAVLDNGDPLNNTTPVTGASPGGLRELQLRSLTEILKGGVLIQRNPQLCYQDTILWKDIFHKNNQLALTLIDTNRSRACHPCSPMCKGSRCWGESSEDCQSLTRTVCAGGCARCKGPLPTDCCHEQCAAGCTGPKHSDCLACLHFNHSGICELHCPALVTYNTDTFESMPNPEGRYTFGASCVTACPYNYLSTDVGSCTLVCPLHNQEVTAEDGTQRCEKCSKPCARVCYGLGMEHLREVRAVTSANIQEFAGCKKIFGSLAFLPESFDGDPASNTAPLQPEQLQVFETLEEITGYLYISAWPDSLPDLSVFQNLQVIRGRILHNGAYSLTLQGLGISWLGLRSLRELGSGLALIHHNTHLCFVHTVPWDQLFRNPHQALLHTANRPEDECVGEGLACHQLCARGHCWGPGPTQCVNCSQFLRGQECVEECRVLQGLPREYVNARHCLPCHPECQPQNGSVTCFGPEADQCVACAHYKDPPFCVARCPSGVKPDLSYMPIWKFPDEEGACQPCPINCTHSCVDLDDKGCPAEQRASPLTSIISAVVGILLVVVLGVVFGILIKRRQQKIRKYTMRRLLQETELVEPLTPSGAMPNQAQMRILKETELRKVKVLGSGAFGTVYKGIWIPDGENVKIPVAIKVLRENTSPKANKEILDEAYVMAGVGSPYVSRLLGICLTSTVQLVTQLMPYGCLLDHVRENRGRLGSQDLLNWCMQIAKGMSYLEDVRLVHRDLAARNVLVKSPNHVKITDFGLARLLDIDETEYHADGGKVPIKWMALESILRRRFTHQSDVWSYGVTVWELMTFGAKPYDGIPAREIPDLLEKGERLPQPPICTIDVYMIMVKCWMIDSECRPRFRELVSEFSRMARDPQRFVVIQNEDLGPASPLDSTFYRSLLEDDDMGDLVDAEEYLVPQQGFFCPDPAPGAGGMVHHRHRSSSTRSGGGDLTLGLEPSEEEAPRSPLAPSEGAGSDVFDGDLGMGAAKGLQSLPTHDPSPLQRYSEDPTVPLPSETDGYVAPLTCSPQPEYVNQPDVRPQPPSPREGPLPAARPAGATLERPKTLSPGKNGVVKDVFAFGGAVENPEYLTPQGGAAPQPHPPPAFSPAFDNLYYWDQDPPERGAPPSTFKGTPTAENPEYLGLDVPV

On to `CCOC(=O)N1CCC(N2C(=O)c3ccccc3C2Nc2cc(Cl)c(OC)cc2OC)CC1` (stereo not drawn), for which the viability in assay [1] is 92.5%; in assay [3] it was 92.5% (inactive); in assay [4], 91.6% (inactive); in assay [5], 78.2% (inactive); in assay [6] (setting [16]), 64.2%; in assay [6] (setting [17]) it was 78.2%. In addition, the viability in assay [12] was 77.8% (inactive); in [13], 76% (inactive). Also, the Her2 level in assay [2] was 114% (inactive). Besides, in [6] (H69AR cells + 2 uM doxorubicin), the differential viability (reversal) is 14% (inactive). In addition, the inhibition in assay [7] was -4.8% (inactive); in assay [8] it was 0.83% (inactive); in assay [14], 0.285% (inactive). Moreover, the growth inhibition in [9] is 3.33% (inactive); in assay [10], 4.05% (inactive). Besides, the viability increase in assay [11] is -4.45% (inactive). The RAM network inhibition in [15] was 3.54% (inactive).

For `CCOC(=O)N1CCC(NC(=O)CN2C(=O)CCSc3ccccc32)CC1`, the viability is 96.5% in assay [1]; 96.5% (inactive) in assay [3]; 87.5% (inactive) in assay [4]; 93.1% (inactive) in [5]; 96.6% in [6] (setting [16]); 93.1% in [6] (setting [17]). For the same compound, the viability is 106% (inactive) in assay [12] and 101% (inactive) in assay [13]. Also, in [2], the Her2 level was 97.5% (inactive). Also, in [6] (H69AR cells + 2 uM doxorubicin), the differential viability (reversal) was -3.45% (inactive). Also, the figures for the inhibition in assay [7], in assay [8] and in assay [14] were -1.87% (inactive), -1.15% (inactive) and 2.65% (inactive), respectively. Further, the growth inhibition in assay [9] is 5.44% (inactive); in [10], -4.73% (inactive). The viability increase in assay [11] was 1.02% (inactive). In [15], the RAM network inhibition is -0.42% (inactive).

For `CCN1CCN(CCCNC(=O)c2cc3sccc3n2CC)CC1`, the viability is 96.5% in assay [1]; 96.5% (inactive) in assay [3]; 99% (inactive) in assay [4]; 89.4% (inactive) in assay [5]; 91% in [6] (setting [16]); 89.4% in assay [6] (setting [17]). Also, the viability in assay [12] is 96.9% (inactive); in [13], 98.6% (inactive). In addition, the Her2 level in assay [2] is 120% (inactive). Also, the differential viability (reversal) in [6] (H69AR cells + 2 uM doxorubicin) is -1.6% (inactive). The inhibition was -0.27% (inactive) in [7], 3% (inactive) in assay [8] and 0.865% (inactive) in [14]. The growth inhibition is -3.32% (inactive) in assay [9] and -3.54% (inactive) in assay [10]. The viability increase in assay [11] is -1.72% (inactive). In addition, in [15], the RAM network inhibition is 1.23% (inactive).

With `O=C(c1ccc(CNc2c(N3CCCC3)c(=O)c2=O)cc1)N1CCc2ccccc2C1`, the viability in assay [1] was 90.5%; in assay [3] it was 90.5% (inactive); in assay [4], 104% (inactive); in [5], 95.3% (inactive); in [6] (setting [16]) it was 92.6%; in assay [6] (setting [17]), 95.3%. Also, the viability was 92.6% (inactive) in [12] and 91% (inactive) in assay [13]. Besides, in [2], the Her2 level is 100% (inactive). In assay [6] (H69AR cells + 2 uM doxorubicin), the differential viability (reversal) is 2.69% (inactive). Besides, the values for the inhibition in assay [7], in [8] and in assay [14] were 3.59% (inactive), 6.67% (inactive) and 0.36% (inactive), respectively. The growth inhibition is -4% (inactive) in assay [9] and -0.375% (inactive) in [10]. The viability increase in [11] is -0.78% (inactive). In addition, the RAM network inhibition in [15] is 0.72% (inactive).

On to `COc1cccc(C2C(C(=O)c3ccc(C)o3)=C(O)C(=O)N2CCCN(C)C)c1` (stereo not drawn), for which the viability in assay [1] is 99.5%; in [3] it was 99.5% (inactive); in assay [4], 100% (inactive); in [5] it was 108% (inactive); in assay [6] (setting [16]) it was 95%; in assay [6] (setting [17]), 108%. The viability in assay [12] was 102% (inactive); in [13], 96.1% (inactive). In addition, the Her2 level in assay [2] was 90.5% (inactive). Further, the differential viability (reversal) in assay [6] (H69AR cells + 2 uM doxorubicin) is 12.6% (inactive). Besides, the figures for the inhibition in [7], in [8] and in assay [14] were -4.73% (inactive), 7.14% (inactive) and -0.125% (inactive), respectively. Besides, the growth inhibition was -10.7% (inactive) in assay [9] and -11.7% (inactive) in [10]. In addition, in assay [11], the viability increase is -1.16% (inactive). For the same compound, the RAM network inhibition in assay [15] is 1.67% (inactive).

Turning to `CCC1CCCCN1CCNS(=O)(=O)c1ccc2c(c1)oc(=O)n2C` (stereo not drawn), the viability was 91.5% in [1]; 91.5% (inactive) in assay [3]; 79.8% (inactive) in [4]; 85.2% (inactive) in assay [5]; 85.1% in assay [6] (setting [16]); 85.2% in [6] (setting [17]). Besides, the viability in assay [12] is 97.9% (inactive); in assay [13], 95.1% (inactive). The Her2 level in [2] is 84.5% (inactive). Further, the differential viability (reversal) in assay [6] (H69AR cells + 2 uM doxorubicin) was 0.025% (inactive). Further, the inhibition in assay [7] is -1.28% (inactive); in assay [8] it was 0.67% (inactive); in assay [14], 2.01% (inactive). Moreover, the growth inhibition was -0.855% (inactive) in assay [9] and -5.11% (inactive) in assay [10]. Besides, in [11], the viability increase was -2.8% (inactive). Moreover, the RAM network inhibition in [15] is -1.43% (inactive).

As for `COc1ccc(C2CC(=O)C(C=NCCCN3CCOCC3)=C(O)C2)cc1` (stereo not drawn), the viability is 84.5% in assay [1]; 84.5% (inactive) in [3]; 102% (inactive) in assay [4]; 99.3% (inactive) in assay [5]; 86.5% in [6] (setting [16]); 99.3% in assay [6] (setting [17]). Moreover, the results for the viability in [12] and in [13] were 103% (inactive) and 101% (inactive), respectively. For the same compound, in [2], the Her2 level was 82.5% (inactive). For the same compound, in assay [6] (H69AR cells + 2 uM doxorubicin), the differential viability (reversal) was 12.8% (inactive). The inhibition in assay [7] was -1.15% (inactive); in assay [8] it was -1.33% (inactive); in [14], 2.07% (inactive). The growth inhibition in assay [9] was -0.615% (inactive); in assay [10], 1.58% (inactive). The viability increase in [11] was 0.71% (inactive). Besides, the RAM network inhibition in assay [15] was 3.01% (inactive).

For `O=C(CC1Oc2ccc(Cl)cc2NC1=O)NC1CCCCCC1` (stereo not drawn), the viability in assay [1] was 92.5%; in assay [3] it was 92.5% (inactive); in assay [4] it was 78.1% (inactive); in assay [5], 88% (inactive); in [6] (setting [16]), 91.6%; in assay [6] (setting [17]), 88%. Besides, the viability in [12] and in assay [13] was 102% (inactive) in each case. In [2], the Her2 level is 87.5% (inactive). In assay [6] (H69AR cells + 2 uM doxorubicin), the differential viability (reversal) was -3.67% (inactive). Moreover, the values for the inhibition in assay [7], in [8] and in assay [14] were -1.47% (inactive), 2.13% (inactive) and 3.56% (inactive), respectively. The growth inhibition in assay [9] was -4.77% (inactive); in assay [10], -8.75% (inactive). Also, the viability increase in [11] was -1.05% (inactive). Further, in [15], the RAM network inhibition was 4.95% (inactive).

In the case of `O=C(Nc1nc(-c2ccccn2)cs1)C1CC1`, the viability in [1] was 93.5%; in [3], 93.5% (inactive); in [4], 96.1% (inactive); in assay [5] it was 82% (inactive); in [6] (setting [16]), 101%; in assay [6] (setting [17]) it was 82%. In addition, the viability in [12] is 67.3% (inactive); in assay [13], 70.5% (inactive). The Her2 level in assay [2] was 97.5% (inactive). Moreover, in assay [6] (H69AR cells + 2 uM doxorubicin), the differential viability (reversal) was -19.5% (inactive). Moreover, the results for the inhibition in assay [7], in assay [8] and in [14] were 1.07% (inactive), -3.17% (inactive) and 0.575% (inactive), respectively. In addition, the values for the growth inhibition in assay [9] and in [10] were 0.675% (inactive) and 1.15% (inactive), respectively. Also, in assay [11], the viability increase was 0.73% (inactive). For the same compound, in assay [15], the RAM network inhibition was 0.89% (inactive).

Values taken from PubChem BioAssay.
